Rows were chosen to be rich in hits. Some 9% of all compounds tested hit in one or more screens of this group.
KinaseGlo FLuc = Counterscreen for Luciferase (Kinase-Glo TM) Inhibition | 200,000 tested, 0.28% active | Luciferin 4-monooxygenase (Photuris pensylvanica), Q27757 | Potency, µM (top dose mostly 38.3 µM), for inactives: top-dose activity change, negative = inhibition, most hits filed as inhibitors | Kinase-Glo luciferase, ATP luminescence, 8 min; note: nearly all actives have a fitted effect of over 60% in size
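Luminescence was the read-out, taken after 8-minute incubation at ambient temperature. Luciferase turned over luciferin with 10 uM ATP in imidazole pH 7.2 buffer containing KCl, MgCl2, Tween 20 and BSA.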
HPGD inh = qHTS Assay for Inhibitors of HPGD (15-Hydroxyprostaglandin Dehydrogenase); 15-hydroxyprostaglandin dehydrogenase [NAD(+)] (Homo sapiens), P15428; 150,000 tested, 4.3% active; AID 894, 2007; Potency, µM, for inactives: at the top dose activity change, negative = inhibition, usual class: inhibitors; purified HPGD, NADH fluorescence kinetic, PGE2 substrate; active = well fitted inhibition curve with a large enough effect, not every such curve was filed as active; inconclusive = small, poorly fitted or top-dose-only effect, or another doubt; inactive = no such curve, though single readings can be large or run the other way
Target sequence (P15428 whole entry, looked up): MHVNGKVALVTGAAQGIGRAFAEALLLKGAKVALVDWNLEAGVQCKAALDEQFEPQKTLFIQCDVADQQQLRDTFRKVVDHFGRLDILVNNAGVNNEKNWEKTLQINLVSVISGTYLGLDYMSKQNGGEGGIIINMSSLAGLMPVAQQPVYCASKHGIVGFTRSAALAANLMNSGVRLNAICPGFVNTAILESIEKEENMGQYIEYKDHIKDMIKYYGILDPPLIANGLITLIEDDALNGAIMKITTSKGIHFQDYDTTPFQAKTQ
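20 nM HPGD preincubated 15 min at room temperature with compound in 50 mM Tris-HCl pH 8, 0.01% Tween 20. Started with 1 mM NAD+ and 30 uM prostaglandin E2; NADH fluorescence (360/450 nm) read 5 times over 30-s intervals, last minus first.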
Lamin A splicing = qHTS Assay for Modulators of Lamin A Splicing | HeLa LMNA splicing GFP/RFP minigene ratio, 48 h | Potency, µM (top dose mostly 46.1 µM), for inactives: at the top dose ratio change, negative = inhibition, hits mostly inhibitors | 200,000 tested, 0.01% active | AID 1487, 2009; active = well fitted inhibition curve with a large enough effect in the signal ratio, with a control signal flat, not every such curve was filed as active; inconclusive = small, poorly fitted or top-dose-only effect, or effect the other way, or a change in a side signal; the % refers to the signal ratio
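S3 HeLa cells stably expressing lamin A-EGFP splicing minigene plus DsRed2, 600 cells/well, 48 h compound exposure at 37C. Laser-scanning cytometry; analysed as GFP (500-530 nm)/RFP (575-640 nm) total intensity ratio; 0.5% DMSO vehicle.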
ALDH1A1 inh = qHTS Assay for Inhibitors of Aldehyde Dehydrogenase 1 (ALDH1A1). Purified ALDH1A1, NADH fluorescence, propionaldehyde substrate. AID 1030, 2008. 220,000 tested, 7.3% active. Potency, µM (series often up to 75.3 µM), for the others: at the highest dose activity, negative = inhibition, actives largely listed as inhibitors; active = well fitted inhibition curve with a large enough effect, not every such curve was filed as active; inconclusive = small, poorly fitted or top-dose-only effect, or another doubt; inactive = no such curve, though single readings can be large or run the other way;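 note: plate controls were no enzyme wells and a reference inhibitor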
Target sequence (P00352 whole entry, looked up): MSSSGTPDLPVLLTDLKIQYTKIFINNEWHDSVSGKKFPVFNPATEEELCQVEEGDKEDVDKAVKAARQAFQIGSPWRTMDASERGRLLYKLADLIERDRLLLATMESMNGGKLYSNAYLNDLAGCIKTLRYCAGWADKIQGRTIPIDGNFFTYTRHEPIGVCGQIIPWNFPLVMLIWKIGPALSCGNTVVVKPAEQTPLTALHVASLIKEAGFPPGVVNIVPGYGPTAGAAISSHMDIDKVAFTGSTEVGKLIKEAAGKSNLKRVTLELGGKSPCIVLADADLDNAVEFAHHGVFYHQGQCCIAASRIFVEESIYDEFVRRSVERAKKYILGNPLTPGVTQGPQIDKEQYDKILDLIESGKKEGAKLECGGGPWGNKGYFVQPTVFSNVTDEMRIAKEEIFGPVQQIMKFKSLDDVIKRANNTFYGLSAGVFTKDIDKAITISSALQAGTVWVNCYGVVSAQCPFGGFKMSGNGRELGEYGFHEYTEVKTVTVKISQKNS
IMPase Li cell = qHTS Assay for Identifying the Cell-Membrane Permeable IMPase Inhibitors: Potentiation with Lithium; CHO-M1 cells, IP1 TR-FRET (IP-One), carbachol + lithium; Potency, µM (series often up to 59.4 µM), for inactives: at the highest dose activity, negative = IMPase inhibition, usual class: inhibitors; 210,000 tested, 0.35% active;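 note: IP1 builds up when IMPase is blocked and the TR-FRET signal falls; plate controls were basal vehicle for no effect and high inhibitor control for full effect; nearly all actives have a fitted effect of over 50% in size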
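CHO cells stably expressing M1 receptor (2000/well) were cultured 16–30 h, then exposed to compounds with a small lithium addition for 30 min at 37C. IP1 was measured by TR-FRET competition; AC50 from Hill fits.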
The depositor's hits bear a star; ? = inconclusive; . = not tested or not shown; [ ] = another dose, or the depositor's remark. Unless noted, calls come from the whole dose curve; as a rule, active = well fitted curve in the direction sought with a large enough effect; inconclusive = small, poorly fitted or top-dose-only effect, or another doubt; inactive = no such curve, though single readings can be large; an effect the other way counts as inactive or inconclusive. Unless noted, % is set by controls: 0 for no effect and ±100 for the full control effect; potency is the fitted concentration of half-maximal effect.

SMILES	KinaseGlo FLuc	HPGD inh	Lamin A splicing	ALDH1A1 inh	IMPase Li cell
Oc1cccc2ccc(SSc3ccc4cccc(O)c4n3)nc12	-9%[7.66 µM]	0.56µM*	.	4µM*	18%
CCCNS(=O)(=O)c1ccc(CCC(=O)Nc2ccc3c(c2)OCO3)cc1	-5%	2%	?	?	-10%[38.3 µM]
Cc1cc(C)n(-c2nnc(Cl)c3ccccc23)n1	-8%	.	.	3.5µM*	-1%
Cc1nc(N2CCCC2)c2c(C(=O)Nc3ccc(Br)cc3F)c(C)oc2n1	.	.	12%[46 µM]	.	.
C=C(C)C1CC=C(C)/C(=N/NC(=O)c2ccc(NC(=O)c3cccc(C)c3)cc2)C1 (centres undefined)	0%	-19%	6%	-4%	16%[38.3 µM]
CCCCCCN1C=CC=C/C1=C/C=C(C#N)C#N	-2%	11µM*	?	1%	96%
CS(=O)(=O)N(Cc1ccc(C(=O)NCc2ccco2)cc1)c1ccccc1	1%	28µM*	-10%	8%	-7%[38.3 µM]
O=C(CNC(=O)c1cccc(Br)c1)N/N=C/c1ccc[nH]1	-1%	.	15%[46 µM]	-5%	0%
CC(C(=O)Nc1ccccc1-c1ccccc1)N1CCN(S(=O)(=O)c2ccccc2)CC1 (centres undefined)	3%	-10%	5%	?	3%
CN(C)CCC(=O)c1ccc(Cl)cc1	0%	16µM*	2%	0.11µM*	-19%[38.3 µM]
O=C(CSc1nnnn1-c1ccccc1)Nc1nsc(-c2ccc(Cl)cc2)n1	1%	?	8%	?	?
N[C@@H]1C(O)OC(CO)C(O)C1O (some centres undefined)	-1%	-3%	16%	14%	5%
O=C(COc1ccc2ccccc2c1)NC1CC1	-5%	32µM*	18%	-7%	20%[38.3 µM]
O=C1CCC(C(=O)N2CCC(CO)(Cc3ccc(Cl)cc3)CC2)=NN1	-3%	.	.	?	1%
Cc1ccc(S(=O)(=O)NC2CCCc3ccccc32)cc1C (centres undefined)	15%	-21%	4%	10µM*	6%[38.3 µM]
Cc1c(C(=O)OCC(=O)NCc2ccc3c(c2)OCO3)cccc1[N+](=O)[O-]	1%	-15%	7%	7.9µM*	-7%
Nc1ccc2c(c1)OC1(CCCCC1)O2	-1%	.	?	?	3%
CCOC(=O)c1noc2nc(C)n(CC(=O)Nc3ccc(Br)cc3C)c(=O)c12	.	.	8%[46 µM]	.	.
O=c1nc2n(c3cccc(Cl)c13)CCCCC2	.	.	.	12%	2%
Cc1cc(C(F)F)n2ncc(C(=O)N3CCc4ccccc4C3)c2n1	0%	22µM*	-8%	?	23%[38.3 µM]
O=C(COc1ccc([N+](=O)[O-])cc1)Nc1ccc(C(=O)NCc2cccnc2)cc1	-4%	-3%	-7%	-2%	-3%[38.3 µM]
Cc1c(C(=O)O)c(-c2ccccc2)nn1-c1ccccc1	0%	-9%	1%	-7%	19%[38.3 µM]
CCC(=O)Nc1ccc(Cl)c(NC(=O)c2c(OC)cccc2OC)c1	2%	.	.	6%	-4%
COC(=O)C(C(=O)OC)[C@@H](NC(=O)OCc1ccccc1)c1ccccc1	-6%	-7%	.	-16%	10%
CCc1ccc(/C=C2/C(=O)N(C)C(=S)N2CC(=O)OC)s1	7%	.	?	-6%	10%
SMILES	KinaseGlo FLuc	HPGD inh	Lamin A splicing	ALDH1A1 inh	IMPase Li cell
CNC(=S)N/N=C(\C)c1ccc2c(c1)OCCO2	10%	-11%	4%	2.8µM*	3%
O=C(Nc1nnc(SCc2c(Cl)cccc2Cl)s1)c1ccc2ncsc2c1	3%	.	.	?	8%
C=CCNC(=S)Nc1cccc2[nH]ncc12	-3%	.	18%[46 µM]	-9%	-4%
Cc1c(NN=C(C#N)C#N)c(=O)n(-c2ccccc2)n1C	3%	.	-16%[46 µM]	3.5µM*	18%
O=C(CSc1ccc(-c2ccc(F)cc2)nn1)N1CCCCC1	4%	16µM*	7%	-12%	-9%[38.3 µM]
CC1CN(c2snnc2C=C2C(=O)OC(C)(C)OC2=O)CC(C)O1 (centres undefined)	2%	.	.	20µM*	7%
CC(C)(C)c1csc(NC(=O)CSc2nc3ccccc3c(=O)[nH]2)n1	-1%	?	?	-10%	-8%[38.3 µM]
Cc1ccc(S(=O)(=O)NCCCCCC(=O)Nc2ccccc2)cc1	-1%	-2%	?	11µM*	4%
CCOc1ccc(NC(=O)CN2CCN(CC(=O)Nc3ccc(F)cc3)CC2)cc1	-3%	-1%	3%	12µM*	5%[38.3 µM]
CC(C)CCn1cnc2c(oc3nc4c(cc32)CCCC4)c1=O	.	.	.	3.2µM*	.
Cc1nc2ccc(C(=O)c3ccccc3)cc2[nH]1	-6%	18µM*	-3%	?	12%[38.3 µM]
CC(=O)c1ccc(OCc2ccc(C(=O)c3ccccc3)cc2)cc1	-3%	.	.	11µM*	23%
Cc1ccc(NNC(=O)c2cc(C(C)(C)C)nn2Cc2ccccc2)cc1	.	.	.	15µM*	.
COc1ccc(C(=O)O/N=C(\C)c2nccs2)cc1	13µM*	.	.	?	9%
CCc1nc(OCC(=O)c2ccccc2)c(C#N)c2c1COC(C)(C)C2	15%	-13%	-4%	6.3µM*	11%[38.3 µM]
O=S(=O)(c1cccc2cccc(Cl)c12)N1CCCC1	3%	.	.	2%	-6%
CCOc1cccc(/C=N/NS(=O)(=O)c2ccc(C)c([N+](=O)[O-])c2)c1O	6%	.	-12%[46 µM]	4µM*	5%
CC(C)=NO[C@@H](C)c1cn([C@H](CO)Cc2ccccc2)nn1	.	.	.	14%[13.5 µM]	.
COc1ccc(-c2noc(CCC(=O)N3CCC(C)CC3)n2)cc1	-4%	5µM*	-22%	?	8%[38.3 µM]
O=C(Nc1ccc2c(c1)OCO2)C(c1ccccc1)N1CCN(C(=O)c2ccco2)CC1 (centres undefined)	14%	-19%	13%	3µM*	24%[38.3 µM]
Cc1c(C(=O)NCc2ccc(F)cc2)sc2nc3n(c(=O)c12)CCC3	.	.	22%[46 µM]	.	.
CCCCC(=O)NC(=S)Nc1nnn(CCC)n1	-3%	.	?	0.5µM*	-12%
CCCCn1c(SCC(=O)NC(=O)NCc2ccco2)nc2cc(S(N)(=O)=O)ccc21	-7%	-15%	7%	-18%	-10%[38.3 µM]

Source: PubChem
